Reference: PubChem BioAssay (NCATS)
Values joined by “and” are separate entries in the source; they are usually repeats but may differ in a detail not shown here. Equal values may be shown once. Records with an inconclusive call do not appear. Active and inactive are the calls of the source. Calls come from the whole dose curve; as a rule, active = well fitted curve in the direction sought with a large enough effect; inconclusive = small, poorly fitted or top-dose-only effect, or another doubt; inactive = no such curve, though single readings can be large; an effect the other way counts as inactive or inconclusive.

What was measured:
[1] = test system: HaCat; experiment: Cytotoxic Profiling of Annotated Libraries Using Quantitative High-Throughput Screening (AID 1296008); details: Five cell lines viability, CellTiter-Glo ATP luminescence, 48-72 h; max response: active compounds read low; note: nearly all actives have a fitted effect of over 60% in size; note: potency is the fitted concentration of half-maximal effect; for max response: % is set by controls: 0 for no effect and ±100 for the full control effect
How it was run: (§1)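 Cells exposed to compounds for 48 or 72 hr at 37 degrees Celsius. Viability read as ATP-coupled luminescence with CellTiter-Glo after 10 min at room temperature.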

[2] = test system: NIH3T3; experiment: as above; details: Five cell lines viability, CellTiter-Glo ATP luminescence, 48-72 h; max response: active compounds read low
How it was run: as §1

[3] = test system: MCC-13; experiment: qHTS assay to identify novel small-molecules to repurpose for Merkel cell carcinoma treatment (AID 1296009); details: MCC and control cell lines, CellTiter-Glo viability, 72 h; series mostly up to 46 µM; note: nearly all actives have a fitted effect of over 60% in size; note: potency is the fitted concentration of half-maximal effect
How it was run: (§2)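 Dose-response viability screen; 72 hr exposure at 37 degree celsius; CellTiter-Glo added, 10 min room temperature, luminescence read; RLUs scaled between no-cell and DMSO wells.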

[4] = test system: MCC-26; experiment: as above; details: MCC and control cell lines, CellTiter-Glo viability, 72 h; series mostly up to 46 µM
How it was run: as §2

[5] = test system: MKL-1; experiment: as above; details: MCC and control cell lines, CellTiter-Glo viability, 72 h; series mostly up to 46 µM
How it was run: as §2

[6] = test system: CAOV3; experiment: Primary qHTS to identify gynecologic anti-cancer compounds using libraries of approved drugs and bioactive compounds (AID 1345084); details: Gynecologic cancer cell panel viability, ATPlite luminescence, 48 h; series mostly up to 57.5 µM; note: % is set by controls: 0 for no effect and ±100 for the full control effect; nearly all actives have a fitted effect of over 55% in size
How it was run: (§3)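 Luminescence from the ATPlite ATP-monitoring reagent indicates viable cell number; lower signal means cytotoxicity. Cells received compound 16 h after seeding and were exposed for 48 h across five concentrations.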

[7] = test system: MKL-2; experiment: qHTS assay to identify novel small-molecules to repurpose for Merkel cell carcinoma treatment (AID 1296009); details: MCC and control cell lines, CellTiter-Glo viability, 72 h; series mostly up to 46 µM; note: nearly all actives have a fitted effect of over 60% in size; note: potency is the fitted concentration of half-maximal effect
How it was run: as §2

[8] = test system: KB-3-1; experiment: Cytotoxic Profiling of Annotated Libraries Using Quantitative High-Throughput Screening (AID 1296008); details: Five cell lines viability, CellTiter-Glo ATP luminescence, 48-72 h; max response: active compounds read low; note: nearly all actives have a fitted effect of over 60% in size; note: potency is the fitted concentration of half-maximal effect; for max response: % is set by controls: 0 for no effect and ±100 for the full control effect
How it was run: as §1

[9] = test system: UISO; experiment: qHTS assay to identify novel small-molecules to repurpose for Merkel cell carcinoma treatment (AID 1296009); details: MCC and control cell lines, CellTiter-Glo viability, 72 h; series mostly up to 46 µM; note: nearly all actives have a fitted effect of over 60% in size; note: potency is the fitted concentration of half-maximal effect
How it was run: as §2

[10] = test system: WaGa; experiment: as above; details: MCC and control cell lines, CellTiter-Glo viability, 72 h; series mostly up to 46 µM
How it was run: as §2

[11] = test system: C33A; experiment: Primary qHTS to identify gynecologic anti-cancer compounds using libraries of approved drugs and bioactive compounds (AID 1345084); details: Gynecologic cancer cell panel viability, ATPlite luminescence, 48 h; series mostly up to 57.5 µM; note: % is set by controls: 0 for no effect and ±100 for the full control effect; nearly all actives have a fitted effect of over 55% in size
How it was run: as §3

[12] = test system: CASKI; experiment: as above; details: Gynecologic cancer cell panel viability, ATPlite luminescence, 48 h; series mostly up to 57.5 µM
How it was run: as §3

[13] = test system: HACAT; experiment: qHTS assay to identify novel small-molecules to repurpose for Merkel cell carcinoma treatment (AID 1296009); details: MCC and control cell lines, CellTiter-Glo viability, 72 h; at 44.8 µM (top of the series) unless noted; note: nearly all actives have a fitted effect of over 60% in size; note: potency is the fitted concentration of half-maximal effect
How it was run: as §2

[14] = test system: NIH3T3; experiment: as above; details: MCC and control cell lines, CellTiter-Glo viability, 72 h; series mostly up to 44.8 µM
How it was run: as §2

[15] = test system: TAB113; experiment: qHTS profiling for inhibitors of Plasmodium falciparum proliferation (AID 504749); details: P. falciparum in erythrocytes, SYBR Green DNA, 72 h; series mostly up to 28.7 µM
How it was run: (§4)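 Each compound contacts P. falciparum-infected red blood cells for 72 h at 37 C; lysis buffer (Tris, EDTA, saponin, Triton X, SYBR Green I) is added and fluorescence measured next morning; values normalized to controls.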

[16] = test system: TAB165; experiment: as above; details: P. falciparum in erythrocytes, SYBR Green DNA, 72 h; series mostly up to 28.7 µM
How it was run: as §4

[17] = test system: W2; experiment: as above; details: P. falciparum in erythrocytes, SYBR Green DNA, 72 h; series mostly up to 28.7 µM
How it was run: as §4

Cc1ccccc1C(=O)c1ccc(Nc2ccc(Br)cc2N)cc1Cl
inactive: max response [1] -2.01% | max response [2] -21.7% | Potency [3] | Potency [4] | Potency [5] | Potency [6]

CCc1cc(-c2n[nH]c(C)c2-c2ccc3c(c2)OCCO3)c(O)cc1O
active: Potency [1] 7.43 µM | Potency [2] 8.33 µM
inactive: Potency [7]

COc1cc2nc(-c3cc(F)ccc3O)nc(N[C@@H]3CNC[C@@H]3C(C)(C)O)c2cc1OC
active: Potency [1] 26.4 µM | Potency [8] 16.6 µM | Potency [3] 20.9 µM | Potency [7] 9.35 µM

CN1CCc2c(n(Cc3ccc(C(=O)NO)cc3)c3ccccc23)C1
inactive: Potency [3] | Potency [4] | Potency [9] | Potency [11] | Potency [6] | Potency [12]
active: Potency [7] 14.8 µM | Potency [10] 18.7 µM

CCCCc1ccc(NS(=O)(=O)c2ccc(C)c(C(=O)N3CCN(c4cccc(C)c4C)CC3)c2)cc1
inactive: max response [1] -17% | Potency [3] | Potency [4] | Potency [5] | Potency [7] | Potency [10]

C[C@@H]1C[C@H]2[C@@H]3CCC4=CC(=O)C=C[C@]4(C)[C@@]3(F)[C@@H](O)C[C@]2(C)[C@@]1(O)C(=O)CO
inactive: Potency [11] | Potency [6] | Potency [12]

CN1CCC[C@H]1CCO[C@](C)(c1ccccc1)c1ccc(Cl)cc1
inactive: outcome [1] | max response [8] -5.55% | max response [2] -18.8% | outcome [13] | Potency [3] | Potency [4] | Potency [5] | Potency [7] | Potency [9] | Potency [10]

CC[C@H](C)n1cc(C)c2c(C(=O)NCc3c(C)cc(C)[nH]c3=O)cc(-c3ccc(N4CCNCC4)nc3)cc21
inactive: outcome [1] | outcome [2] | outcome [13] | Potency [3] | Potency [4] | Potency [5] | Potency [7] | Potency [14] | Potency [9] | Potency [10]

O=C(O)c1ccc(O)c2ncc(N3CCOCC3)cc12
inactive: outcome [1] | max response [8] 3.25% | outcome [13] | Potency [3]
active: Potency [5] 16.6 µM | Potency [7] 14.8 µM | Potency [10] 23.5 µM

O=C(Nc1ncc(SCCN2CCCC2)s1)[C@]1(c2ccc(S(=O)(=O)C3CC3)cc2)C[C@@H]1C1CCCCC1
inactive: Potency [3] | Potency [4]
active: Potency [2] 23.5 µM

COc1c(C)c2c(c(O)c1CC=C(C)CCC(=O)O)C(=O)OC2
active: Potency [2] 3.72 µM | Potency [5] 4.69 µM | Potency [7] 2.09 µM | Potency [9] 9.35 µM | Potency [10] 3.32 µM
inactive: max response [1] -8.02%

CON(C)C(=O)N1N=C(c2cc(F)ccc2F)S[C@]1(CCCN)c1ccccc1
inactive: max response [1] -26.8% | max response [2] -18.9% | Potency [5] | Potency [7] | Potency [9] | Potency [10]
active: Potency [8] 0.0008 µM | Potency [3] 0.0093 µM

CNC(=O)[C@H](Cc1ccccc1)NC(=O)[C@H](CC(C)C)[C@H](CSc1cccs1)C(=O)NO
active: Potency [1] 13.2 µM
inactive: max response [8] 2.61% | max response [2] 0.205% | Potency [3] | Potency [4] | Potency [5] | Potency [7] | Potency [9]

COc1ccc2nc3cc(Cl)ccc3c(Nc3cc(CN4CCCC4)c(O)c(CN4CCCC4)c3)c2n1
active: Potency [10] 18.7 µM
inactive: outcome [1] | max response [2] -1.17% | outcome [13] | Potency [3] | Potency [4] | Potency [9]

COc1cc2c(cc1Cc1cccc(Cl)c1F)c(=O)c(C(=O)O)cn2[C@H](CO)C(C)C
inactive: max response [1] -24.6% | Potency [4]
active: Potency [7] 18.7 µM

O=C1CN2Cc3c(ccc(Cl)c3Cl)N=C2N1
inactive: max response [1] -28.5% | Potency [3] | Potency [4] | Potency [5] | Potency [7] | Potency [9] | Potency [10]

CN1CCN(c2cccc(Nc3nc4c(-c5ccc(S(C)(=O)=O)cc5)cccn4n3)c2)CC1
inactive: outcome [8] | max response [2] -10.8% and -33.2% | Potency [3] | Potency [4] | Potency [5] | Potency [7] | Potency [9] | Potency [10] | Potency [11] | Potency [6] | Potency [12]
active: Potency [1] 14.8 µM and 5.17 µM

Cc1[nH]c(C=C2C(=O)Nc3ccc(S(=O)(=O)N(C)c4cccc(Cl)c4)cc32)c(C)c1C(=O)N1CCN(C)CC1
active: Potency [2] 9.35 µM | Potency [7] 20.9 µM | Potency [10] 20.9 µM
inactive: max response [1] -0.347%

CN(C)S(=O)(=O)c1ccc2c(c1)C(=Cc1cc3c([nH]1)CCCC3)C(=O)N2
inactive: max response [8] -0.966% | Potency [3] | Potency [4] | Potency [7] | Potency [9] | Potency [10]

Clc1ccc(COC(Cn2ccnc2)c2ccc(Cl)cc2Cl)c(Cl)c1 (stereo not drawn)
active: Potency [15] 3.16 µM | Potency [16] 1 µM | Potency [17] 2.28 µM
inactive: Potency [3] | Potency [4] | Potency [5] | Potency [7]
